# Results with a measured potency or affinity are listed apart. Active and inactive are the calls of the source.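 The calls were made as follows: active = signal-lowering compounds whose fitted half-maximal concentration is at or below twice the top tested dose in every run; inconclusive = runs disagree, flat 30 to 70% inhibition, or poor curve fit; inactive = the rest.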
# Target: Protein S100-A4 (Homo sapiens) (UniProt P26447)
# Assay: S100A4-myosin IIA binding inhibitor potency, dose response, biochemical, fluorescence polarization, cherry-picked hits (AID 687001)
# Conditions: FP, S100A4/TAMRA-myosin IIA peptide binding; series mostly up to 11 µM
# Protein S100-A4 (Homo sapiens), sequence (P26447 whole entry, looked up): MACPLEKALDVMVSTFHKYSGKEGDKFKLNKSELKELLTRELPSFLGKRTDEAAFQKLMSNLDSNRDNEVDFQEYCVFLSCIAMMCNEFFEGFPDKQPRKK
row,SMILES,outcome
1,O=C(O)c1ccccc1SCCS(=O)(=O)c1ccc(Cl)cc1Cl,inactive
2,C[C@@H]1CN([C@H](C)CO)C(=O)c2cc(NC(=O)Nc3ccc(C(F)(F)F)cc3)ccc2O[C@@H]1CN(C)C(=O)Nc1ccc(C(F)(F)F)cc1,inactive
3,Cc1ccc(NC(=O)COC(=O)c2ccccc2F)cc1S(=O)(=O)N1CCCCC1,inactive
4,O=C(Nc1ccccc1F)N[C@@H]1CC[C@H](CCNC(=O)C2CCCCC2)O[C@H]1CO,inactive
5,O=C1C2C3C=CC(C2C(=O)N1CCO)C1C(=O)N(CCO)C(=O)C31 (centres undefined),inactive
6,O=C1NC(Cc2ccc(Cl)cc2)COCc2cnnn2CCC1c1ccccc1 (centres undefined),inactive
7,CCOc1ccc(C2C(C(=O)c3ccco3)=C(O)C(=O)N2CCN2CCOCC2)cc1OCC (centres undefined),inactive
8,C[C@@H]1CN([C@@H](C)CO)C(=O)c2cc(NC(=O)CCCCCC(=O)Nc3ccccc3N)ccc2O[C@H]1CN(C)C(=O)Nc1ccc2c(c1)OCO2,inactive
9,CCN1C(=O)c2ccccc2S(=O)(=O)c2ccc(C(=O)NCC(OC)OC)cc21,inactive
10,Nc1nc(SCC(=O)c2ccc(Cl)cc2)c2ncn(C3OC(CO)C(O)C3O)c2n1 (centres undefined),inactive
11,O=Cc1ccc(N2N=C(c3ccccc3)CC2c2ccccc2)cc1 (centres undefined),inactive
12,O=C1O[C@@H](c2ccccc2)C[C@@H](O)C(=O)CCCCc2ccccc21,inactive
13,Cc1ccc(CNS(=O)(=O)c2ccc(C)s2)cc1,inactive
14,COc1cccc(-c2nnc(NC(=O)CCS(=O)(=O)c3ccc(F)cc3)o2)c1,inactive
15,COc1ccc(CN(C)C[C@H]2Oc3c(NC(=O)NC(C)C)cccc3C(=O)N([C@H](C)CO)C[C@H]2C)cc1,inactive
16,CO[C@H]1CC[C@H]2CCN(C)C(=O)[C@@H](C)[C@H](OC)CN(C)C(=O)c3cc(C#N)ccc3OC[C@H]1O2,inactive
17,Cc1ccc(C(=O)NC2CC(=O)N(c3ccc4c(c3)OCCO4)C2)cc1[N+](=O)[O-] (centres undefined),inactive
18,COCC(=O)N[C@H]1C=C[C@@H](CC(=O)OC)O[C@@H]1CO,inactive
19,COc1ccc(CN2CCC(C(=O)Nc3ccc(Oc4cccnc4)cc3)CC2)c(C)c1C,inactive
20,Cc1ccc(NS(=O)(=O)c2ccc(-c3coc(C)n3)cc2)c(C)c1,inactive

row,SMILES,outcome
1,Cc1ccc(CN2C(=O)CSc3ccc(C(=O)NC4CC4)cc32)cc1,inactive
2,CC(C)NC(=O)N(C)C[C@H]1Oc2ccc(NS(=O)(=O)c3ccc(F)cc3)cc2C(=O)N([C@H](C)CO)C[C@@H]1C,inactive
3,CO[C@H]1CN(C)C(=O)c2cc(NC(=O)C3CC3)ccc2OC[C@H](C)N(C(=O)CN(C)C)C[C@H]1C,inactive
4,COc1ccc(CN2C(=O)c3ccccc3C2c2nnnn2Cc2ccccc2)cc1OC (centres undefined),inactive
5,COc1ccc(CNC(=O)CN2C(=O)c3ccccc3C2=O)cc1,inactive
6,C[C@@H]1CN([C@@H](C)CO)C(=O)CCCn2cc(nn2)CO[C@H]1CN(C)S(=O)(=O)c1ccc(Oc2ccccc2)cc1,inactive
7,COc1ccc(C(=O)CC(=O)C(=O)Nc2c(C)cccc2C)cc1,inactive
8,O=C(NCCS(=O)(=O)NCCCc1ccccc1)c1ccccc1,inactive
9,COc1ccccc1N(C)S(=O)(=O)c1ccc(C(=O)NCC2CCCCC2)cc1,inactive
10,CCOC(=O)[C@@H]1[C@H]2COc3cc(OC)ccc3[C@@H]2N2C(=O)N(c3cccc(C)c3)C(=O)[C@]12C,inactive
11,C[C@H]1CN([C@@H](C)CO)C(=O)c2cc(NC(=O)CCCCCC(=O)Nc3ccccc3N)ccc2O[C@H]1CN(C)S(=O)(=O)c1cccs1,inactive
12,CN(C(=O)COC(=O)/C=C/c1ccc2c(c1)OCO2)c1c(N)n(Cc2ccccc2)c(=O)[nH]c1=O,inactive
13,CC(=O)Nc1ccc2nsnc2c1,inactive
14,CCN(CC)c1ccc(S(=O)(=O)N2CCOCC2)cc1NC(=O)COC(=O)/C=C/c1ccccc1,inactive
15,O=C(NC1CCCC1)N1CCCCN2[C@@H](CO)[C@@H](c3ccc(-c4cccnc4)cc3)[C@@H]2C1,inactive
16,Cc1cccc2sc(NC(=O)C3CCN(C(=O)c4ccco4)CC3)nc12,inactive
17,CCn1nc(C(=O)Nc2cc(Cl)ccc2-n2cncn2)c2ccccc2c1=O,inactive
18,Cn1c(=O)[nH]c2c(nc(-c3ccc(Cl)cc3)n2C)c1=O,inactive
19,Cc1c(C(=O)OCC(=O)N(C)CC(=O)Nc2ccc(F)cc2)oc2ccccc12,inactive
